The whole screen tested about 94,000 compounds, of which about 390 (0.41%) were called active. The list comes from a sample in which actives are over-represented; it also holds similar structures and randomly drawn compounds. Values without a mark were called inactive.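 How the source made its calls: active means cell count reduction more than 3 SD above the screen-wide mean (cut at about 70% in these data); inactive means the rest.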
Assay: cytotoxicity in IL-1B stimulated HUVEC, primary screen, cytotoxicity control for IL-1B NFkB translocation project, imaging, Hoechst nuclear count, IL-1B stimulus (AID 845);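 further: normalized per plate to untreated control cells as the no-loss baseline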
Conditions: HUVEC cell count loss, at 2 µM, hits give high values

Compound | cell count reduction
Cc1c(Br)c([N+](=O)[O-])nn1C(C)C(=O)Nc1nccs1 (configuration not stated) | 4.9%
O=C(c1ccccc1-c1ccccc1)N1CCOCC1 | -0.4%
C/C=C/C(=O)Nc1nnc(C(C)C)s1 | 7.2%
Cc1cccc(CCNS(=O)(=O)c2ccc(S(=O)(=O)NC3CCCC3)cc2)c1 | -6.4%
O=C(Nc1ccccc1Cl)O/N=C(/c1ccccc1)c1ccccn1 | -21.6%
COc1ccc(S(=O)(=O)N2CCCC(C(=O)N3CCN(C)CC3)C2)cc1C (configuration not stated) | -33.6%
Cc1cc(C)c(OCC(=O)N/N=C/c2ccco2)c(C)c1 | 19.3%
CC(C(=O)Nc1ccccc1-c1ccccc1)N1CCOCC1 (configuration not stated) | 91.2% (active)
CCOCCCNC(=O)C(NC(=O)c1ccc(=O)[nH]c1)c1ccc(Cl)cc1 (configuration not stated) | -8.1%
COc1cc(/C=N/NC(=O)Nc2ccccc2)ccc1OCCOc1ccccc1C | 70% (active)
CNC(=S)N1N=C(c2ccccc2)CC1c1ccc(Br)cc1 (configuration not stated) | -18.6%
CCOC(=O)c1c(NC(=O)/C=C/c2ccco2)sc(C)c1C | -43.8%
Cc1c(C(=O)NCc2ccccc2)cnn1-c1ccccc1 | -8.5%
N#C/C(=C1/CCCN1)c1ccccn1 | 23%
Cc1cc([N+](=O)[O-])c(N2CCC[C@@H]2C(=O)O)c([N+](=O)[O-])c1 | -39.6%
CNC(=O)c1c(NC(NC(=O)c2ccco2)C(=O)c2ccc(Cl)cc2)sc2c1CCCC2 (configuration not stated) | 9.9%
CCN(CC)S(=O)(=O)c1ccc(N2CCOCC2)c(C(=O)O)c1 | 5.3%
O=c1ccn(Cc2ccccc2Cl)cc1 | -6.2%
O=C1/C(=C\Nc2ccccc2)CCN1c1ncccn1 | -32.2%
O=[N+]([O-])c1ccccc1/C=N/n1c(COc2ccccc2)n[nH]c1=S | -18.2%
Cn1c(=O)c2c(ncn2CC(COCc2ccccc2Cl)OCc2ccccc2Cl)n(C)c1=O (configuration not stated) | 8.7%
COc1ccc(-c2cc(C(=O)n3cnc4ccccc43)c3ccccc3n2)cc1 | -10%
Cc1cccc(C)c1NC(=O)c1ccc(CN2CCc3ccccc3C2)cc1 | -6.8%
Cc1cc(Oc2ccccc2)nc(N2CCOCC2)n1 | -31.8%
COc1ccc(F)cc1S(=O)(=O)Nc1ccc2c(c1)OCO2 | -1.3%
CNS(=O)(=O)c1cnccc1N1CCN(c2cccc(C)c2)CC1 | -0.7%
O=C(Nc1cccn(Cc2c(Cl)cccc2Cl)c1=O)c1ccc(Cl)cc1 | -1.3%

Source: PubChem BioAssay AID845 (Columbia University Molecular Screening Center, 2007)
